ALOX12 inh: Primary qHTS assay for inhibitors of human arachidonate 12S-lipoxygenase (ALOX12): Round 2 | Polyunsaturated fatty acid lipoxygenase ALOX12 (Homo sapiens), P18054 | AID 1671190, 2021 | 1.1% of 580,000 active | purified 12hLO, xylenol orange hydroperoxide absorbance | Potency, µM (doses to about 108 µM), without a hit: at the top dose activity change, negative = inhibition, usual class: inhibitors; note: potency is the fitted concentration of half-maximal effect; % is set by controls: 0 for no effect and ±100 for the full control effect
Target sequence (P18054 whole entry, looked up): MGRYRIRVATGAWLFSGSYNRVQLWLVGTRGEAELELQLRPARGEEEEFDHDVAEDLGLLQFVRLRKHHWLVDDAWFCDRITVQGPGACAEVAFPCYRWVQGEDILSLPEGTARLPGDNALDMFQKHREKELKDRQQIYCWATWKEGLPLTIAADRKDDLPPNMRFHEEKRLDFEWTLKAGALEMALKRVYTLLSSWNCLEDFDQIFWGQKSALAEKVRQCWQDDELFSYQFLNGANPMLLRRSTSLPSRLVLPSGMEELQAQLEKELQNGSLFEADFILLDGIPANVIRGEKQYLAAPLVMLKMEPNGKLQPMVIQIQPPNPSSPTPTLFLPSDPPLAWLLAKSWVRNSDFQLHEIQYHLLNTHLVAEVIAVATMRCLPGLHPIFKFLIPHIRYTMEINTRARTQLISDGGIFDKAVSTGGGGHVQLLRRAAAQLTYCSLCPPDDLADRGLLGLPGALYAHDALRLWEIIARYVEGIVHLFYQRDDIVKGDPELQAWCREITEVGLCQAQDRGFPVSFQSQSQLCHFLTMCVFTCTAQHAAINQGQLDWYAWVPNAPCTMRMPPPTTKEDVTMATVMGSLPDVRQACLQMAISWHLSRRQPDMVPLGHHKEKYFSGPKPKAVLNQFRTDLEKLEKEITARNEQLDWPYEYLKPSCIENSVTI
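Purified human 12hLO (150 nM final) in 25 mM Hepes, 0.01% Triton X-100, pH 7.0 was preincubated 15 min at room temperature with compound. Then 40 uM arachidonic acid was added, 30 min. Hydroperoxide was read by Fe-XO absorbance ratio 573/405 nm.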
Apoferritin bind: qHTS Assay for Identification of Novel General Anesthetics. Ferritin light chain (Equus caballus), P02791. apoferritin/1-aminoanthracene competitive binding, fluorescence. Potency, µM (top dose mostly 77.5 µM), for the others: at the highest dose activity change, negative = displacement, usual class: inhibitors. 0.074% of 350,000 active; note: potency is the fitted concentration of half-maximal effect; % is set by controls: 0 for no effect and ±100 for the full control effect; nearly all actives have a fitted effect of over 20% in size
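Read-out: endpoint 1-AMA fluorescence, excitation 380 nm and emission 535 nm, after compounds sit 10 min at room temperature with 10 uM horse-spleen apoferritin in 50% saturated 1-AMA/PBS. Values come from four-parameter Hill fits.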
TrxR1 substrate: qHTS Assay for Substrates of Mammalian Selenoprotein Thioredoxin Reductase 1 (TrxR1): qHTS | Thioredoxin reductase 1, cytoplasmic (Rattus norvegicus), O89049 | purified TrxR1 substrate turnover, NADPH consumption readout | Potency, µM (titrated, usually from 114 µM), for the others: top-dose activity change, negative = substrate turnover | 0.01% of 390,000 active; note: potency is the fitted concentration of half-maximal effect; % is set by controls: 0 for no effect and ±100 for the full control effect; nearly all actives have a fitted effect of over 50% in size
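Rat TrxR1, dispensed at 90 nM, was prereduced with 400 uM NADPH (final) for 5 min at ~22 deg C, then incubated with compound 15 min before 400 uM selenite. A first-read NADPH fluorescence drop versus no-compound background flagged substrates.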
Glioma ERSR ind: qHTS for Inducers of the Endoplasmic Reticulum Stress Response (ERSR) in Human Glioma: qHTS | 0.02% of 420,000 active | AID 602332, 2012 | U87-MG GRP78 promoter luciferase reporter, 16 h | Potency, µM, inactives show at the highest dose activation, usual class: activators; note: potency is the fitted concentration of half-maximal effect; series mostly up to about 76 µM; % of control where 0% means no effect; nearly all actives have a fitted effect of over 35% in size
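Stably transfected U87-MG glioma cells carrying a GRP78-based luciferase sensor; 16 h compound incubation. Luminescence end-point read 10 min after Bright-Glo addition at room temperature.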
TrxR1 inh: qHTS Assay for Inhibitors of Mammalian Selenoprotein Thioredoxin Reductase 1 (TrxR1): qHTS; Potency, µM (top dose mostly 114 µM), for inactives: top-dose activity change, negative = inhibition, most hits filed as inhibitors; Thioredoxin reductase 1, cytoplasmic (Rattus norvegicus), O89049; AID 588453, 2011; 1% of 390,000 active; recombinant rTrxR1, NADPH fluorescence consumption, selenite substrate; note: potency is the fitted concentration of half-maximal effect; % is set by controls: 0 for no effect and ±100 for the full control effect; nearly all actives have a fitted effect of over 65% in size
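Rat TrxR1 (90 nM in the dispensed reagent) was pre-reduced with 400 uM NADPH for 5 min at room temperature, then incubated with compound for 15 min. After 400 uM selenite was added, NADPH fluorescence (Ex 340/Em 450 nm) was followed for 8 min.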
mIDH1 inhibitor: qHTS for Inhibitors of mutant isocitrate dehydrogenase 1 (IDH1): qHTS | AID 602179, 2012 | 0.093% of 390,000 active | Isocitrate dehydrogenase [NADP] cytoplasmic (Homo sapiens), O75874 | IDH1-R132H enzyme, NADPH consumption, diaphorase/resazurin fluorescence | Potency, µM (series often up to 76.6 µM), for the others: at the top dose activity change, negative = inhibition, usual class: inhibitors; note: potency is the fitted concentration of half-maximal effect; % is set by controls: 0 for no effect and ±100 for the full control effect; nearly all actives have a fitted effect of over 65% in size
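IDH1-R132H (0.5 ug/mL) preincubated 30 min with compound, then NADPH (0.016 mM) and alpha-KG (2 mM) added; 80 min at RT, pH 7.5. Remaining NADPH coupled via diaphorase/resazurin to fluorescence (540/590 nm); concentration-response curves normalized to no-enzyme control.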
Resorufin autofl: qHTS for Inhibitors of mutant isocitrate dehydrogenase 1 (IDH1): Cherrypicks Autofluorescence Interference | shares compounds with mIDH1 inhibitor | Resorufin detection reagent fluorescence interference, cell-free | inhibition of signal, % at 51.2 µM | 750 tested, under 10 active;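 note: 0% = wells with normal resorufin and full inhibition = wells lacking resorufin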
WT IDH1 inh: qHTS for Inhibitors of mutant isocitrate dehydrogenase 1 (IDH1): Cherrypicks in WT IDH1. shares compounds with mIDH1 inhibitor. WT IDH1 enzyme, NADPH diaphorase/resazurin fluorescence. Potency, µM (highest dose often 115 µM), for the others: at the highest dose activity change, negative = inhibition, usual class: inhibitors. 9% of 750 active;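 note: potency is the fitted concentration of half-maximal effect; 0% = full WT IDH1 enzyme control and full inhibition = no enzyme wells; nearly all actives have a fitted effect of over 55% in size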
mIDH1 confirm: qHTS for Inhibitors of mutant isocitrate dehydrogenase 1 (IDH1): Confirmation of Cherrypicks | shares compounds with mIDH1 inhibitor | IDH1 R132H enzyme, NADPH diaphorase/resazurin fluorescence | Potency, µM (top dose mostly 76.6 µM), inactives show at the highest dose activity change, negative = inhibition, hits mostly inhibitors | 83% of 750 active | AID 624002, 2012; note: potency is the fitted concentration of half-maximal effect; nearly all actives have a fitted effect of over 50% in size
* = called active by the depositor; ? = inconclusive; nt = not tested or not shown; [ ] = remark or other dose. The list is not random: actives were taken first. Their share in the collection is about 1.7%. Calls come from the whole dose curve; as a rule, active = well fitted curve in the direction sought with a large enough effect; inconclusive = small, poorly fitted or top-dose-only effect, or another doubt; inactive = no such curve, though single readings can be large; an effect the other way counts as inactive or inconclusive.

SMILES | ALOX12 inh | Apoferritin bind | TrxR1 substrate | Glioma ERSR ind | TrxR1 inh | mIDH1 inhibitor | Resorufin autofl | WT IDH1 inh | mIDH1 confirm
COc1ccc(/C=C/C(=O)c2cccc(N)c2)cc1 | -1% | nt | nt | nt | nt | nt | nt | nt | nt
O=C(CCl)c1ccc2c(c1)CCN2C(=O)C1CCCCC1 | -25% | -15% | -4% | 0% | ? | ? | 0 | 8% | 40µM*
Cc1cc(C(C)(C)C)oc1C(=O)NCCCNC(=O)c1oc(C(C)(C)C)cc1C | 385% | -10% | 2%[57.1 µM] | -2% | -3%[57.1 µM] | ? | -3 | ? | 11µM*
CCOC(=O)C1CCCN(C(=S)NC2CCCC2)C1 (centres undefined) | 5% | -8% | -1% | -1% | -9% | ? | 1 | 11% | -2%
COc1ccc(C(=O)Oc2ccc(C(C)=O)cc2)cc1Br | 8% | nt | nt | nt | nt | nt | nt | nt | nt
Cc1ccc2[nH]c(=O)c3cc(C(=O)N(C)c4ccc(C)c(C)c4)sc3c2c1 | 2% | 3% | 0% | -6% | 3% | 52µM* | 0 | -12% | 16µM*
Cc1cc(NC(=O)CCC(=O)N(c2ccccc2)C(C(=O)NC2CCCCC2)c2cccs2)no1 (centres undefined) | 299% | -19% | 6% | 0% | 18% | ? | 0 | -5% | 16µM*
CC(C)CCSc1nc(N2CCOCC2)c2c(c1C#N)CC(C)(C)OC2 | 0% | -8% | -1%[57.1 µM] | -1% | 23%[57.1 µM] | 16µM* | -10 | 11% | 7.9µM*
CCN(c1ccccc1C)S(=O)(=O)c1nnc(NC(=O)c2ccc(OC)c(OC)c2)s1 | -20% | -10% | 6%[11.4 µM] | -3% | 9% | -13% | nt | nt | nt
CCn1ccnc1C1CCCN(C(=O)c2n[nH]c3c2CN(C)CC3)C1 (centres undefined) | 13% | nt | nt | nt | nt | nt | nt | nt | nt
CN(C)c1ccc(/C=N/NC(=O)c2ccccc2O)o1 | -5% | -10% | 6%[57.1 µM] | 3% | ? | 10% | nt | nt | nt
CC(=O)N1CCC(N2CC(Oc3cccc(C(=O)NCC4CC4)c3)C2)CC1 | 22% | nt | nt | nt | nt | nt | nt | nt | nt
CC(C)NC(=S)NNC(=O)C1CC1 | 42% | nt | nt | nt | nt | nt | nt | nt | nt
O=C(CN1C(=O)COc2ccc(S(=O)(=O)N3CCCCCC3)cc21)Nc1cccc(Cl)c1 | ? | -7% | 0% | -2% | 27% | ? | -1 | 5% | ?
CC(C)n1nc(C(=O)OCC(=O)Nc2ccc(Cl)cc2F)c2ccccc2c1=O | 6% | nt | nt | nt | nt | nt | nt | nt | nt
Fc1cccc(/C=N/Nc2ccc(Cl)nn2)c1 | 0% | 0% | 2% | 8% | 21% | 0% | nt | nt | nt
CCOC(=O)C(=Cc1ccncc1)C(=O)OCC | 0% | nt | nt | nt | nt | nt | nt | nt | nt
Cc1ccc(C(NC(=O)C(C)C)c2cc([N+](=O)[O-])c3cccnc3c2O)cc1 (centres undefined) | 16µM* | 5% | -8%[57.1 µM] | -3% | 12%[57.1 µM] | ? | 7 | ? | 28µM*
Cn1ncc2c(Nc3ccc(Br)cc3)nc(Nc3ccc(Br)cc3)nc21 | -2% | 0% | 23% | 4% | 17% | 33µM* | -4 | 4% | 11µM*
CCN(C(=O)c1cc2c(C)nc3ccccc3c2o1)c1cc(Cl)ccc1OC | -17% | -7% | -6% | -3% | 3% | 33µM* | -6 | 5% | 20µM*
O=C(O)c1ccc(N/N=C/C2=C(N3CCOCC3)C(=C\c3ccccc3)/CC2)cc1 | -56% | -8% | -6% | 2% | -28% | ? | nt | nt | nt
Cc1ccc(N=N/C(=C\O)C(=O)c2ccncc2)cc1 | -17% | ? | 1%[57.1 µM] | 3% | -5%[57.1 µM] | -1% | nt | nt | nt
c1ccc(N(c2ccccc2)c2nc(N3CCCC3)nc(-n3ccnc3)n2)cc1 | 0% | -13% | 14% | -2% | 31% | 9.3µM* | -2 | -1% | 6.3µM*
C/C(=N\NC(N)=S)c1cc(-c2ccccc2)c(-c2ccccc2)s1 | 0% | 42% | 3% | -5% | -4% | ? | 0 | 1% | ?
O=C(O)c1ccc(Cl)c(S(=O)(=O)N(Cc2ccccc2)c2ccccc2Cl)c1 | 10% | -2% | 2% | -2% | 5% | 29µM* | 8 | -4% | 32µM*
CC(=O)Oc1ccc(C(=O)Nc2cccc(C(=O)c3ccc(C)c(C)c3)c2)cc1 | -8% | -13% | -8% | 2% | -3% | ? | 1 | 2% | 10µM*

Assay outcomes as filed in PubChem.
